TRAIL sens C8 = viability loss with TRAIL in NB7+C8 cells, primary screen, TRAIL sensitizer project, cell-based, ATPlite luminescence. inhibition (viability loss, TRAIL sensitization), % at 10 µM. 1% of 360,000 active. AID 624354, 2012;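 active = compounds causing at least 50% loss of cell viability in the single-dose screen, relative to plate controls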
STAT1 blocker = STAT1 signaling inhibitors, primary screen, cell-based, HTS, luciferase reporter; inhibition, % at 5.5 µM; NIH 3T3 STAT1-luciferase reporter, IFN-gamma, luminescence; 0.35% of 200,000 active;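 active = inhibition above a set limit, the mean inhibition across all tested compounds plus 3 SD, cut at about 34% in these data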;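 note: 0% = IFN-gamma with DMSO and 100% = IFN-gamma with 300 µM nifuroxazide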
HSP90 inh = HSP90 inhibitors, primary screen, cell lysate, luminescence; 0.91% of 290,000 active; Heat shock protein HSP 90 (rabbit reticulocyte lysate; luciferase refolding); Rabbit reticulocyte lysate, luciferase refolding luminescence, 3 h; inhibition, % at 5.6 µM;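 active = inhibition above the screen-wide mean plus 3 SD, computed separately per campaign, cut at about 16% in these data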;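 note: 0% = DMSO wells and 100% = 60 µM geldanamycin wells; inhibitors lower the luminescence because luciferase stays unfolded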
HSF1 inhib = HSF1 inhibitors in luciferase reporter cells, primary screen, cell-based, NIH3T3, luminescence; AID 2098, 2009; activity change, negative = inhibition, % at 7.5 µM (by protocol); NIH3T3-HGL HSE-luciferase, MG132-induced, luminescence 8 h; stronger effect = lower value; 0.77% of 300,000 active;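 active = more than half of replicate wells show activity change below -50%, luminescence cut by over half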;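 note: luciferase reports HSF-1 transcriptional activity via heat shock element; 0% = median of DMSO wells and -100% = zero luminescence signal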
PPC-1+TRAIL kill = compounds killing PPC-1 cancer cells with TRAIL present, primary screen, TRAIL potentiator project, ATPLite luminescence, uHTS; PPC-1 cells + TRAIL, ATPLite viability luminescence; cell killing (% activity), % at 4 µM or 5 µM; 0.41% of 220,000 active;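 active = cell killing above 50% in the first pass at 4 µM, then a duplicate retest at 5 µM averaging 50% or more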;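 note: plate controls were cells with TRAIL plus DMSO for no effect and medium-only wells lacking cells for full effect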
STAT3 blocker = IL-6 driven STAT3 reporter inhibitors, primary screen, U3A cells, luciferase, luminescence, MLSCN library. IL-6 STAT3-luciferase reporter; host cell line lacks STAT1. inhibition, % at 5.5 µM. 0.89% of 190,000 active. AID 862, 2007;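 active = inhibition above the mean inhibition across all screened compounds plus 3 SD, cut at about 44% in these data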;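 note: 0% = DMSO only wells and 100% = 100 µM nifuroxazide control wells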
The depositor's hits bear a star; . = no result shown. An excerpt weighted towards active compounds, which were near 2.4% of everything screened.

SMILES | TRAIL sens C8 | STAT1 blocker | HSP90 inh | HSF1 inhib | PPC-1+TRAIL kill | STAT3 blocker
CC(C)n1cnc2cc(NCc3nc4ccccc4n3C)ccc21 | 31.9 | -54.7 | 16.2* | 10.2 | 34.9 | -4.0
Cc1oc2cc(O)ccc2c(=O)c1Oc1ccccc1 | 0.9 | 1.0 | -0.9 | -0.2 | -3.4 | 5.3
O=[N+]([O-])c1ccc2nc(NN=Cc3ccc(O)cc3)sc2c1 | 14.8 | . | . | . | . | .
O=C(NCC1CC1)c1csc([C@@H]2O[C@H](CO)[C@H](O)[C@H](O)[C@H]2O)n1 | -2.6 | . | . | . | . | .
C=C(Cl)COc1ccc2c(CCC)cc(=O)oc2c1 | -6.4 | 2.6 | 6.7 | 14.3 | 20.8 | 13.4
COC(=O)c1sc(NC(=O)c2ccoc2C)nc1C | -0.8 | -13.3 | 0.8 | 20.5 | 14.8 | 5.0
Cc1cccc(NC(=O)CCc2ccccc2)c1 | -3.4 | -6.6 | -0.5 | 8.3 | 17.8 | 6.5
Cc1ccc(S(=O)(=O)CCC(=O)Nc2ccc(Br)cc2)cc1 | -4.9 | . | 2.5 | -66.9* | . | .
COc1cc(NC(=O)Cn2ncc(Cl)c(Cl)c2=O)c(C)cc1[N+](=O)[O-] | 93.5* | 9.4 | 1.2 | -92.7* | 19.2 | 29.5
O=C(COC(=O)C1=COCCO1)Nc1ccc2c(c1)OCO2 | -6.3 | 0.0 | -1.3 | -63.1* | 23.1 | 2.4
C(=Cc1nc2ccccc2o1)c1ccc2c(c1)OCO2 | 79.6* | . | . | . | . | .
O=S(=O)(Nc1c(O)ccc2ccccc12)c1cccc2ccccc12 | 5.9 | . | . | -89.8* | . | .
COc1ccc(NC(=O)CSc2ncnc3c2cnn3CCc2ccccc2)cc1 | 2.7 | -2.3 | -1.9 | . | -5.4 | 45.6*
Cc1cc(NC(=O)Cn2ccc([N+](=O)[O-])n2)no1 | -8.0 | -1.7 | -0.8 | -52.3* | 2.2 | 12.2
CC(C)n1cnc2c(NCc3ccccc3)cc(N[C@H](C)CO)cc21 | 59.6* | . | . | . | . | .
C=CCNC(=O)c1cc(-c2ccc3c(c2)OCO3)on1 | 51.3* | . | 15.5 | 18.1 | . | .
CCN(CC(=O)Nc1ccc(NC(C)=O)cc1)C(=O)c1c(C)nn(Cc2ccc(C)cc2)c1Cl | -9.8 | . | . | . | . | .
CCNC(=O)C1(C)CCCN(Cc2ccccc2-c2ccccc2)C1 (centres undefined) | -8.9 | . | . | . | . | .
CC1CCCN(C(=S)Nc2ccc(F)cc2)C1 (centres undefined) | -3.8 | -1.6 | -2.7 | 20.6 | 27.7 | 1.0
CC(=O)c1cccc(OCC(=O)N(CCC2=CCCCC2)c2c(N)n(Cc3ccccc3)c(=O)[nH]c2=O)c1 | 14.9 | . | . | . | . | .
CC1(C)N=C(N)N=C(N)N1c1ccc(OCC(=O)Nc2ccccc2)c(Cl)c1 | 80.6* | . | . | . | . | .
CCCCCc1cc(=O)oc2c(C(CCN3CCCCC3)c3ccc4c(c3)OCO4)c(OC)cc(OC)c12 (centres undefined) | 43.6 | . | . | -1.7 | -4.5 | .
CC(C)(C)OC(=O)NCCC(=O)N/N=C/c1cccc2nccnc12 | 18.4 | . | 4.0 | . | -1.4 | .
O=C(CSc1ccccc1)Nc1ccc(N2CCN(c3ccccc3)CC2)c(F)c1 | -4.3 | 2.4 | -3.4 | 28.1 | 5.9 | -0.7
CCCNC(=O)C1(C)CCN1C(=O)Cc1ccc(C(C)C)cc1 (centres undefined) | 1.0 | . | . | . | . | .
COC(=O)c1cc(S(=O)(=O)NCCc2ccccc2)c[nH]1 | -6.5 | . | 4.5 | -81.3* | . | .
CCOC(=O)C1=CC[C@@H](c2ccccc2)N(S(=O)(=O)c2ccc(C)cc2)[C@@H]1C#N | 12.1 | . | . | . | . | .
O=C(Nc1cccc(-c2ccc(N3CCOCC3)nn2)c1)c1ccc(Cl)cc1 | 18.5 | . | . | 9.7 | . | .
Cc1ccc(C)c(N2CCN(C(C(=O)NC3CCCC3)C(C)C)CC2)c1 (centres undefined) | -2.3 | . | . | . | . | .
Cc1cc(C)c(C#N)c(SCc2nnc(-c3ccccc3[N+](=O)[O-])o2)n1 | 26.5 | -42.5 | -4.2 | 19.6 | 40.0 | -2.6
